# Screening data deposited in PubChem by several laboratories.
# ANO1 activ = activators or potentiators of mouse TMEM16A chloride channel; Q8BHY3; HEK293 TMEM16A/YFP-H148Q/I152L, iodide quench fluorescence; stronger effect = lower value; B-score at 10 µM; 340,000 compounds, 0.3% hits;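 active = fluorescence-ratio B-score plate-corrected deviation score at least 3 library SD below zero, with starting fluorescence score within 5 deviations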;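 note: channel opened by trigger with iodide after compound preincubation; score built on the fluorescence ratio of max minus min over baseline; more negative score means more quench and so TMEM16A activation or potentiation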
# MPTP inh = blocks calcium-induced mitochondrial swelling | isolated mouse mitochondria, Ca2+ swelling absorbance, 30 min | inhibition, % at 10 µM | 360,000 compounds, 1.4% hits | AID 602449;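 active = inhibition of 50% or more, scaled per plate between neutral and stimulator controls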;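 note: 0% = DMSO wells given calcium and 100% = 1 mM EGTA wells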
# NR3A LBD binder = NR3A (human) ligand-binding domain modulation; NR3A LBD differential scanning fluorimetry, Tm shift; 0% = protein alone, 100% = glycine-bound protein; Tm shift relative to glycine control, % at 25 µM; 340,000 compounds, 2.5% hits;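 active = melting temperature shift of at least 10% of the positive control shift, at one fixed dose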
# ANO1 block = mouse TMEM16A channel inhibition, primary screen | 310,000 compounds, 1.2% hits | normalized B-score (activity score, 25-100; higher = stronger inhibition) at 10 µM | HEK293 TMEM16A/YFP iodide influx fluorescence, ionomycin | Q8BHY3;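 active = ratio plate-corrected score three or more library SD toward inhibition, starting fluorescence score within five deviations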;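 note: score derived from kinetic fluorescence span divided by baseline fluorescence per well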
# CRFR2-BP ag = CRF-BP/CRF-R2 complex agonism. HEK293 CRF-R2/CRF-BP, calcium dye fluorescence (FLIPR); percent of saturating CRF peptide response. activation, % at 13.2 µM. 350,000 compounds, 0.46% hits. AID 588473;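 active = activation of at least 50%, plus an integration ratio under a set limit after plate pattern correction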;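 note: plate controls were neutral control wells without compound for no effect and CRF at EC100 for full effect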
# CRFBP-R2 block = antagonists of CRF-binding protein/CRF-R2 receptor complex; inhibition, % at 11.8 µM; HEK293 CRF-R2/CRF-BP, CRF-induced calcium fluorescence; AID 588475; 350,000 compounds, 0.59% hits;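 active = inhibition of the ligand-induced calcium signal above about 50% at the single tested concentration, limit read from the data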
# * marks the source's active call; other numbers are inactive results; i = inactive; · = not tested or not shown. The list is not random: actives were taken first. Their share in the collection is about 5.1%.
SMILES,ANO1 activ,MPTP inh,NR3A LBD binder,ANO1 block,CRFR2-BP ag,CRFBP-R2 block
O=C(NC(c1ccc(Cl)cc1)c1ccccn1)C1CCN(CCOc2ccc(Cl)cc2Cl)CC1 (configuration not stated),·,0.9,·,·,·,·
O=C(COc1ccccc1)N(Cc1cccs1)C1CCS(=O)(=O)C1 (configuration not stated),i,2.0,1.4,i,-4.6,-13.8
Cc1[nH]nc(-c2ccc(OCc3cnn(-c4ccccc4)c3)c(C)c2O)c1Oc1ccccc1,i,4.0,4.3,i,5.9,-15.1
COc1ccc(-c2nn(-c3ccccc3)cc2/C=N/NC(=O)c2ccc(Br)o2)cc1,i,5.9,-3.1,100*,2.3,15.7
Cc1cccc(C(=O)OCC(=O)NC(=O)c2ccccc2)c1O,i,-0.8,-1.6,i,-0.9,15.8
CCOc1ccc(NC(=O)CCCN2C(=O)C(c3ccccc3)Oc3cccnc32)cc1 (configuration not stated),i,0.4,0.0,i,-0.7,56.8*
COc1cc(/C=C(\C#N)C(=O)c2c[nH]c3ccccc23)cc(OC)c1O,i,6.6,-14.4,i,85.1*,-64.1
Cc1ccc(/C=N/NC(=O)c2nnn(-c3nonc3N)c2CN(C)C)s1,i,-0.2,2.8,i,-1.4,-0.7
Cc1ccccc1OCCC(=O)Nc1cc(S(=O)(=O)N2CCCCC2)ccc1N1CCN(C)CC1,·,-3.5,-1.6,·,68.3*,-36.6
CCOC(=O)c1ccc(NC(=O)C2CCN(S(=O)(=O)c3ccccc3)CC2)cc1,i,-0.3,-13.8,i,-3.3,12.4
CCC(C)Nc1nc(OCC(F)(F)F)nc(OCC(F)(F)F)n1 (configuration not stated),i,-1.1,-7.2,i,-0.6,-32.3
O=C(c1ccco1)N1CCN(C(=O)C(c2ccccc2)c2ccccc2)CC1,i,0.6,0.8,i,0.4,-2.6
COC(=O)C[C@H]1c2ccc(C(F)(F)F)cc2S(=O)(=O)N1Cc1ccccc1,i,0.8,12.9*,i,-2.3,7.4
COc1ccc(/C=N/Nc2nc(N)cc(Cl)n2)cc1OC,i,-0.1,12.0*,i,-0.9,11.3
COc1cc(/C=N/NC(=O)c2cccc(C)c2)ccc1OCC(=O)Nc1ccccc1,i,-4.7,18.9*,i,-0.8,7.6
Cc1cnc(NC(=O)c2cccs2)s1,i,1.2,2.3,i,-0.7,-5.3
COc1ccc(-c2cc3ccccc3[nH]2)cc1,i,2.1,13.8*,i,0.1,59.7*
O=S1(=O)CC(N2CCN(CCO)CC2)CN1Cc1cn(Cc2ccc(C(F)(F)F)cc2)nn1 (configuration not stated),·,-0.4,·,·,·,·
Cc1ccc(NC(=O)COC(=O)c2cccnc2Cl)cc1S(=O)(=O)N1CCOCC1,i,0.2,-0.2,·,-3.4,64.0*
Cc1cccc(NC(=S)/N=C(\N)Nc2nc(C)c3ccccc3n2)c1,i,32.9,0.9,i,-1.4,-28.2
COc1ccc(C2C=C(c3ccccc3)Nc3nnnn32)cc1 (configuration not stated),i,0.3,0.8,i,0.4,-21.0
O=C(Nc1ccc(C(=O)N2CCCCC2)cc1)Nc1cccc(Cl)c1,i,17.4,13.4*,i,9.6,-41.2
Cc1ccc(OCC(=O)Nc2cc(S(=O)(=O)N3CCCCC3)ccc2N2CCN(C)CC2)c(C)c1,i,3.0,3.2,i,1.4,8.4
COc1ccc(C(=O)n2cnc(N)n2)cc1,i,-0.1,0.8,i,-1.7,14.9
CCCCCCn1c(N2CCN(c3cccc(Cl)c3)CC2)nc2c1c(=O)[nH]c(=O)n2C,i,-9.1,14.1*,i,0.0,-12.4
SMILES,ANO1 activ,MPTP inh,NR3A LBD binder,ANO1 block,CRFR2-BP ag,CRFBP-R2 block
O=S(=O)(NCCc1csc(-c2cccnc2)n1)c1cccs1,i,-2.5,12.8*,i,-0.8,7.0
CC1=CC(C)(C)N(C(=O)CSc2nnc(N)s2)c2ccccc21,i,0.6,-1.5,i,53.1*,-26.2
CCCCn1c(/N=C/c2c[nH]c3ccccc23)nc2ccccc21,i,13.0,23.2*,i,-1.0,-8.2
N#C/C(=C/c1ccc(N2CCOCC2)o1)c1nc2ccccc2[nH]1,i,-0.7,-1.0,i,127.9*,-99.4
O=C1c2c(Cl)c(Cl)c(Cl)c(Cl)c2C(=O)N1c1nccs1,i,-1.4,0.5,·,-3.1,9.3
COc1ccc(CCNc2oc(-c3ccc(OC)c(OC)c3)nc2C#N)cc1,i,-0.2,15.7*,i,-2.1,36.1
O=C(COc1ccc(Cl)cc1Cl)Nc1ccc(Cl)cn1,i,2.7,-7.7,i,0.0,-29.5
Cc1ccc(NC(=O)CC2S/C(=N/N=C/c3c[nH]c4ccccc34)NC2=O)cc1 (configuration not stated),i,-31.3,11.4*,i,1.8,-19.9
CCS(=O)(=O)c1ncc(Cl)c(C(=O)Nc2ccc(S(=O)(=O)N3CCC(C)CC3)cc2)n1,i,-2.5,-6.2,i,-0.2,34.0
Cc1ccc(/C=N/NC(=O)NN(C)c2ncc(C(F)(F)F)cc2Cl)cc1,i,-0.9,0.1,i,-2.3,-2.2
O=C(CCCC(=O)OCC(=O)c1ccc(Cl)cc1)NC1CCCCC1,i,5.8,0.1,i,-3.9,14.4
COc1ccc(Cl)cc1C(=O)Nc1nc(C)cc(C)n1,i,-0.9,-2.1,i,2.5,-2.9
COC(=O)c1cc(NS(=O)(=O)c2ccc(N3CCC(C)CC3)c([N+](=O)[O-])c2)cc(C(=O)OC)c1,i,9.8,18.4*,i,0.8,10.9
Cc1ccc(NC(=O)/C=C/c2ccc([N+](=O)[O-])s2)cc1,i,2.8,-5.9,i,1.6,-16.1
COc1ccc(S(=O)(=O)N/N=C(/C)c2ccc(Cl)cc2)cc1,i,0.7,-4.0,i,-2.7,18.1
COC(=O)c1cc2ccccc2c(-c2c(O)ccc3ccccc23)c1O,i,1.5,11.7*,i,4.0,31.6
CC1(C(=O)NS(=O)(=O)Cc2ccccc2)CCN1C(=O)Cc1cc(F)ccc1F (configuration not stated),·,2.5,·,·,·,·
Cc1cc(/C=C2/C(=O)N(C)C(=S)N2C)ccc1N1CCCC1,i,4.1,-3.4,i,80.8*,-136.4
COc1ccc(/C=C/C(=O)Nc2cc(C(F)(F)F)ccc2Cl)cc1,i,3.0,14.8*,i,1.7,-7.8
COc1cc(C(=O)OCC(=O)N2CCCC2=O)cc(OC)c1C,i,1.2,0.9,·,0.2,-2.4
